Screening data (PubChem)
Bcl-XL Bim block: inhibitors of Bim-Bcl-XL binding, primary screen, biochemical, multiplexed, bead flow cytometry, human Bcl-XL. Bcl-2-like protein 1 (Homo sapiens), Q07817. Bim peptide-Bcl-XL binding, fluorescence. inhibition, % at 10 µM. actives 0.04% (n = 190,000). AID 1007, 2008
Bcl-B Bim block: inhibitors of Bim-Bcl-B binding, primary screen, biochemical, multiplexed, human Bcl-2 family; Bcl-2-like protein 10 (Homo sapiens), Q9HD36; inhibition, % at 10 µM; bead-based flow cytometry, Bim peptide-Bcl-B binding; AID 951, 2007; actives 0.073% (n = 190,000);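 note: 0% = tracer peptide without compound and 100% = reference inhibitor peptide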
Bfl-1 Bim block: inhibitors of Bim binding to Bfl-1, primary screen, biochemical, multiplexed, bead-based flow cytometry. Bcl-2-related protein A1 (Homo sapiens), Q16548. Bim-Bfl-1 binding inhibition. actives 0.12% (n = 190,000). inhibition, % at 10 µM;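 note: 0% = wells without compound plus tracer and 100% = blocker peptide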
Target sequence (Q16548 whole entry, looked up): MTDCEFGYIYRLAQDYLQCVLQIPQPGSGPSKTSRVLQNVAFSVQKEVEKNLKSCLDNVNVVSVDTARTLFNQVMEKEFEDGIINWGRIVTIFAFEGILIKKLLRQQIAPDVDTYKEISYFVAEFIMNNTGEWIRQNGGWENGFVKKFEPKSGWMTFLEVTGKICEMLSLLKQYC
Bcl-W Bim block: inhibitors of Bim binding to Bcl-W, primary screen, biochemical, multiplexed, bead-based flow cytometry. Bim peptide-Bcl-W binding. Bcl-2-like protein 2 (Homo sapiens), Q92843. actives 0.02% (n = 190,000). inhibition, % at 10 µM. AID 952, 2007;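 note: 0% = bound tracer without compound and 100% = peptide blocker; higher means less fluorescent Bim peptide bound to Bcl-W beads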
Target sequence (Q92843 whole entry, looked up): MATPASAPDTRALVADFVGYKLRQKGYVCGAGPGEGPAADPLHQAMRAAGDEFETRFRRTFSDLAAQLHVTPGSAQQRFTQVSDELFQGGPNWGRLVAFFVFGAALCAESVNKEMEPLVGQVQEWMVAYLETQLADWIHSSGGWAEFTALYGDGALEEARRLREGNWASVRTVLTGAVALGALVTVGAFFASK
Bim-Bcl-2: inhibitors of Bim-Bcl-2 binding, primary screen, biochemical, multiplexed, human Bcl-2 family | Apoptosis regulator Bcl-2 (Homo sapiens), P10415 | Bead-based flow cytometry, Bim peptide-Bcl-2 binding | inhibition, % at 10 µM | actives 0.06% (n = 190,000); in the data active = inhibition above about 40%;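 note: 0% = no compound wells with probe peptide and 100% = reference peptide inhibitor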
* hit, by the source's call. Only some compounds are listed: those with a hit (about 0.18% of all), similar ones and a draw of the others. Cut-off read from the data, not from the text of the source, unless noted: active = inhibition above about 40%.

SMILES	Bcl-XL Bim block	Bcl-B Bim block	Bfl-1 Bim block	Bcl-W Bim block	Bim-Bcl-2
CCN(CC)c1ccc2c(c1)CCCN2	15	28	62*	49*	41*
CCC(=O)OCCNc1cc(Sc2nc3ccccc3[nH]2)c2nonc2c1[N+](=O)[O-]	0	-5	35	8	4
CCOC(=O)c1ccc(NC(=O)CSCCC(=O)O)cc1	61*	84*	50*	62*	90*
COc1cc(NCCCCCCCN)c2ncccc2c1	49*	71*	36	48*	51*
CCCCCCCn1c2c(c(=N)c3ccccc31)CCC2	-6	-8	-7	-2	-2
CC(C)CN1C(=O)/C(=C/c2cccs2)NC1=S	-19	-41	-19	-18	-17
COc1ccc(NCc2n[nH]c(=O)c3ccccc23)cc1	0	6	4	4	5
CC1C=CCC2C(=O)N(c3ccccc3OC(=O)c3cccs3)C(=O)C12 (configuration not stated)	-3	-3	-9	-1	-6
CC(C)CN1C(=O)/C(=C/c2ccco2)NC1=S	3	-23	47*	6	11
CCOc1ncccc1C(=O)Nc1cccc(-c2nnc3n2CCCCC3)c1	9	3	-2	3	1
CC(C)Nc1nc(NC(C)C)nc(SCC(N)=O)n1	0	0	-3	0	0
COc1ccc(C)cc1NC(=O)c1ccccc1NS(=O)(=O)c1ccc(Cl)s1	-1	3	-3	1	-4
CCN(CC)S(=O)(=O)c1cccc(NC(=O)COc2ncnc3sccc23)c1	-2	-6	-6	0	-3
COc1ccc(NC(=O)Cn2cnc3sc(C)c(S(=O)(=O)N4CCOCC4)c3c2=O)c(OC)c1	-1	0	4	-7	0
Clc1nc2ccccc2cc1/C=N/Nc1nc2ccccc2[nH]1	58*	94*	69*	58*	93*
O=C(Nc1ccccc1)c1ccc2nc(-c3ccco3)c(-c3ccco3)nc2c1	8	5	45*	27	15
Cc1nc2ccc(NC(=O)c3cc([N+](=O)[O-])cc([N+](=O)[O-])c3Cl)cc2s1	1	2	52*	6	13
COCCN=c1scc(-c2cccs2)n1/N=C/c1ccc(O)c(O)c1O	6	0	40*	21	21
O=C(NC(c1ccccc1)c1ccccc1)c1cccc(S(=O)(=O)NCc2ccccc2)c1	-17	-12	-4	-13	-5
CCN(CC)c1ccc(Nc2nc(N3CCOCC3)c3ccccc3n2)cc1	-2	-33	54*	23	11
CCN=c1scc(C)n1/N=C/c1ccc(O)c(O)c1O	8	-2	51*	21	19
CCNCc1ccccc1OCc1ccccc1	1	-2	-3	-2	0
Cc1ccc(NC(=O)Nc2sc(=S)n(C)c2C)cc1	-6	-11	-10	-1	-7
CCC(=O)N(C)CCc1cc2c(c(OC)c1/C=N/NC(=O)c1ccc(Br)cc1)OCO2	-6	-9	-18	-2	-2
C(=N\Nc1nc2ccccc2[nH]1)/c1ccncc1	0	4	-2	0	1
SMILES	Bcl-XL Bim block	Bcl-B Bim block	Bfl-1 Bim block	Bcl-W Bim block	Bim-Bcl-2
CC(=O)Nc1ccc(OS(=O)(=O)c2ccc([N+](=O)[O-])cc2)cc1	-3	-5	-6	-4	-5
CCCCC(=O)Nc1sc2c(c1C(=O)OCC)CCC(C=O)=C2Cl	2	-4	5	1	0
CC(CCc1ccccc1)NC(=O)C1CCN(S(=O)(=O)N2CCCCC2)CC1 (configuration not stated)	41*	25	38	25	28
O=C(Nc1ccccc1N1CCOCC1)C1CCN(S(=O)(=O)c2ccccc2F)CC1	-1	0	-6	0	-6
COC(=O)c1ccc(NC(=O)CNc2ccccc2)cc1	0	-2	-5	-1	-3
Cc1sc(NC(=O)Cn2cnnn2)nc1-c1ccc(Cl)cc1	20	67*	53*	7	84*
C=CCSC(=C(C#N)C#N)c1cc2c([nH]1)CCCC2	-4	-7	-10	0	-10
CC(=O)c1ccc(NC(=O)c2ccc3nc(-c4ccco4)c(-c4ccco4)nc3c2)cc1	2	5	51*	23	25
N/C(Cc1ccc(Cl)c(Cl)c1)=N\OC(=O)c1cccs1	8	41*	14	15	29
CC1C=CCC2C(=O)N(c3ccc(OC(=O)c4cccs4)cc3)C(=O)C12 (configuration not stated)	3	70*	55*	-6	79*
Cc1nc2cc(NC(=O)N3CCN(c4ccccn4)CC3)ccc2o1	4	3	2	4	7
Cc1ccc(-c2nc3c(c(=O)[nH]c(=O)n3Cc3ccccc3)n2C)o1	2	-4	40*	9	8
Clc1cccc(Cl)c1CNc1ccc(N2CCCC2)cc1	4	2	59*	25	21
CSc1nnc2c3cc(C)ccc3n(Cc3ccccc3)c2n1	14	39	20	18	48*
O=[N+]([O-])c1cc(Cl)ccc1N1CCCC1	0	-2	-9	0	-2
O=C(Nc1n[nH]c(C(F)(F)F)n1)C1CC1	21	-53	27	11	4
CC(C)Cc1nc2ccccc2n1CCc1ccccc1	-5	-7	-3	-3	-1
Cc1nc(=S)c2ccccc2[nH]1	15	85*	68*	11	87*
Cc1[nH]nc(SCC(=O)NCc2ccc(F)cc2)c1[N+](=O)[O-]	42*	24	36	30	30
COc1cc(C=Nc2cccc(C)c2)c(O)c([N+](=O)[O-])c1	30	58*	42*	23	44*
CCN=c1scc(C)n1/N=C/c1cc(Br)c(O)c(Br)c1	-2	-5	-5	-3	-2
CC(=O)c1c(C)[nH]c(C(=O)CN2C(=O)NC(C)(CCC(C)C)C2=O)c1C (configuration not stated)	-3	-4	-3	-2	0
FC(F)(F)c1nc(=S)c2ccccc2[nH]1	6	-4	9	1	6
O=C1NC(=S)S/C1=C/c1ccc(N2CCOCC2)o1	18	11	53*	36	34
COc1ccc(C(=S)N2CCCCCC2)cc1	53*	38	52*	46*	37
